# Screens as filed in PubChem BioAssay.
# Compounds with a hit are over-represented: about 2.7% of the library has one in this group of screens.
# gsp antagonist: gsp mutant antagonism; gsp-mutant cells, cAMP HTRF, 30 min; Potency, µM (series often up to 76.9 µM), for inactives: top-dose activity change, negative = inhibition, hits mostly inhibitors; 340,000 compounds, 0.4% hits; calls by dose curve; cell line not stated here;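 also: intracellular cAMP measured with PDE inhibitor Ro 20-1724 present during compound exposure; potency is read from the fitted curve at half-maximal effect; % is scaled to controls: 0 for no effect and ±100 for the full control effect; nearly all actives have a fitted effect of over 65% in size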
#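 Cells, 2000/well, grown 16–24 h in DMEM 10% FBS with 0.5 mg/ml G418, then compounds plus […] (300 uM addition stock), 30 min at 37C. cAMP read by HTRF (cAMP-d2 and anti-cAMP antibody-K in lysis buffer) after 30 min RT.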
# RXFP1 antagonist: RXFP1 (human) relaxin receptor antagonism; Q9HBX9; AID 1259400; 350,000 compounds, 0.59% hits; activity change, negative = inhibition, % at 57.5 µM; HEK293-RXFP1, relaxin-stimulated cAMP HTRF, 30 min; stronger effect = lower value;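 active = activity change of -60% or lower, but not beyond a set lower limit; inconclusive = change between -60% and -40%, or beyond the set limit; inactive = change above -40%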; also: % is scaled to controls: 0 for no effect and ±100 for the full control effect
# pAkt inh: Akt phosphorylation inhibition; Neuro2A IGF-stimulated pAkt S473 HTRF, 20 min; stronger effect = lower value; 360,000 compounds, 0.32% hits; AID 651550; activity change, % for hits at 50 µM; in the data active = activity change below about -80%; inconclusive = mostly about -51% to -80%; also: % is scaled to controls: 0 for no effect and ±100 for the full control effect
#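 Neuro2A cells in DMEM with 0.5% FBS, overnight at 37 deg C, given compound at single 50 µM final, then IGF (6 nM final) for 20 min at 37 deg C. Lysed; phospho-Akt Ser473 by HTRF after 24 h, 665/615 ratio.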
# gsp agonist: agonists of gsp mutant (McCune-Albright syndrome); Potency, µM (top dose mostly 76.9 µM), without a hit: at the highest dose activation (cAMP increase), most hits filed as activators; gsp mutant cells, cAMP HTRF, 30 min; AID 624287; 340,000 compounds, 0.13% hits; active = well fitted activation curve with a large enough effect; inconclusive = small, poorly fitted or top-dose-only effect, or another doubt; inactive = no such curve, though single readings can be large or run the other way; cell line not stated here;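 also: phosphodiesterase inhibitor Ro 20-1724 added with compounds to block cAMP breakdown; potency is read from the fitted curve at half-maximal effect; nearly all actives have a fitted effect of over 60% in size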
#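 Cells stably selected in G418 were plated at 2000/well, grown 16-24 hr, then given compounds in DMSO with the PDE inhibitor […] (300 uM solution added) for 30 min at 37C; cAMP was read by HTRF.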
# ClpP mod: qHTS Assay for Activators of ClpP; ATP-dependent Clp protease proteolytic subunit (Bacillus subtilis (strain 168)), P80244; purified B. subtilis ClpP, FRET peptide cleavage, 20 min; Potency, µM (titrated, usually from 57.5 µM), inactives show top-dose activity change, negative = active; 340,000 compounds, 1.9% hits; AID 651965, 2013; active = well fitted falling curve with a large enough effect; inconclusive = small, poorly fitted or top-dose-only effect; inactive = no such curve, though single readings can be large or run the other way; also: potency is read from the fitted curve at half-maximal effect; the source files actives as falling curves though it sought activators and does not explain the sign; nearly all actives have a fitted effect of over 65% in size
# Target sequence (P80244 whole entry, looked up): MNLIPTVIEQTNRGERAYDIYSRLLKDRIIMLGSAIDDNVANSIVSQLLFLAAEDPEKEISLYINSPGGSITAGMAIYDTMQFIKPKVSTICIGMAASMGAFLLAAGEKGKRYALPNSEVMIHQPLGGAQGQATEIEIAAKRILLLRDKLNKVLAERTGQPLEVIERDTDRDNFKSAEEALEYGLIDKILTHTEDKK
#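 Buffer: 100 mM Tris/HCl pH8, 100 mM KCl, 0.05% low protease BSA, 2.5% glycerol, 0.01% Tween-20. ClpP 10 microg/mL final; 20 min RT; delta FRET normalized to ADEP and DMSO controls.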
# RXFP1 agonist: agonists of human relaxin receptor RXFP1; Q9HBX9; HEK293T-RXFP1 cAMP TR-FRET, 30 min; response scale: percent of porcine relaxin response, buffer zero; Potency, µM (highest dose often 57.5 µM), without a hit: top-dose activation, usual class: activators; 370,000 compounds, 0.3% hits; AID 2676; active = well fitted activation curve with a large enough effect; inconclusive = small, poorly fitted or top-dose-only effect; also: potency is read from the fitted curve at half-maximal effect; % is scaled to controls: 0 for no effect and ±100 for the full control effect; nearly all actives have a fitted effect of over 60% in size
#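 Agonist response is measured as cAMP accumulation in an RXFP1-transfected HEK293T line under PDE4 inhibition. Values are scaled between buffer-only and 29 nM porcine relaxin, and EC50s come from standard Hill equation fits.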
# Starred values were filed as active, the others as inactive; i = inactive; ? = inconclusive; . = not tested or not shown; [ ] = another dose, or the depositor's remark.
SMILES,gsp antagonist,RXFP1 antagonist,pAkt inh,gsp agonist,ClpP mod,RXFP1 agonist
COC(=O)c1ccc(Cn2cnc3c(Cl)ncnc32)cc1,5.5%,-0.8,i,-18.3%,.,.
COCCNC(=O)C(c1ccc(C)cc1)N(Cc1ccco1)C(=O)CCC(=O)Nc1ccccn1 (configuration not stated),-6.1%,3.1,i,-39.9%[15.4 µM],.,0.5%
CCOc1ccc(OCC(=O)N2CCOCC2)cc1,4.8%,-0.8,-98.5%*,-39.8%,-0.9%,0.1%
O=S(=O)(Nc1cccc(-c2ccc(N3CCCCCC3)nn2)c1)c1ccccc1F,?,?,i,-4.4%,-1.2%,-1.1%
Cc1cccc(S(=O)(=O)Nc2nc3ccccc3nc2Nc2ccc3c(c2)OCO3)c1,28.2µM*,6.9,i,18.5%[15.4 µM],-0.1%,-0.1%
Nc1c2c(nc3ccccc13)N(C1CCCCC1)CC2,12.4%,-8.0,i,8.2%,14.1µM*,-0.8%
Cc1cc(C)c(S(=O)(=O)N2CCCCC2CCNC(=O)C(=O)NCc2ccco2)c(C)c1 (configuration not stated),-15.9%,3.8,i,-5.2%[15.4 µM],14.1µM*,2.5%
NCCc1nc2cccnc2n1-c1ccccc1,.,.,.,.,-1.5%,-1.4%
CCN(CC)C(=O)[C@H]1C[C@H](CC(=O)NC/C=C(\C)CCC=C(C)C)C(=O)N2CCc3c([nH]c4cc(-c5ccco5)ccc34)[C@]12C,-14.6%,.,i,.,4.2%,.
CCN(CC)S(=O)(=O)c1cc(NC(=O)c2ccc3c(c2)NC(=O)C(C)S3)ccc1C (configuration not stated),?,-76.3*,i,-30.3%,-3.3%,-0.3%
CCOc1ccccc1Nc1nnc(SCc2nnc(-c3cc(OC)c(OC)c(OC)c3)o2)s1,-5.0%,6.1,i,-33.5%,31.6µM*,0.5%
CN1C(=O)C(CC(=O)N2CCN(C(c3ccccc3)c3ccccc3)CC2)N(C)C1=O (configuration not stated),12.9%,-1.3,-114.9%*,-46.6%,-3.1%,-0.1%
COC(=O)CN1C(c2ccccc2O)Nc2ccc(Br)cc2C1c1ccccc1 (configuration not stated),-4.3%,-4.0,i,-3.3%,-9.9%,-1.5%
CCCN1CCN(C(=O)Cn2nc(C)n3c(cc4c(OC)cccc43)c2=O)CC1,7.2%,-6.5,i,13.5%[15.4 µM],.,.
COc1cccc(N2CC(C(=O)Nc3nnc(SCc4cccnc4)s3)CC2=O)c1 (configuration not stated),-4.0%,-0.6,i,?,12.6µM*,-0.7%
Cc1ccc(C)c(N2CCN(C(=O)C(CC(C)C)NS(=O)(=O)c3ccc4nc(C)sc4c3)CC2)c1 (configuration not stated),.,-32.1,.,.,2.5%,-1.8%
COc1ccc(CNC(=O)C2CCCN2C)cc1OC (configuration not stated),7.9%,-2.8,i,6.4%,-0.6%,3.0%
O=C(NC1CCCC1)c1ccc(CSc2nc3cccnc3n2Cc2ccccc2F)cc1,.,-1.1,.,.,4.5%,0.0%
CC(=O)Nc1nonc1-c1nc2ccccc2n1N(C(C)=O)C(C)=O,-6.9%,-9.5,i,?,28.2µM*,0.0%
Cc1[nH]c2ccccc2c1C(=O)CN1C(=O)C(=O)N(Cc2ccco2)C1=O,0.7%,-4.5,i,-1.6%[15.4 µM],28.2µM*,-1.6%
Cc1ccc2c(c1)-c1onc(C(=O)N(C)c3cccc(C(F)(F)F)c3)c1CO2,.,.,.,.,-15.5%,-0.2%
CC(C)(C)c1cc(C(=O)NCc2ccccc2)ccn1,-14.4%,-11.1,-87.8%*,-30.8%,1.2%,1.8%
Cc1ccccc1OCCSc1nc2ccc(NC(=O)c3ccccc3)cc2s1,.,.,.,.,0.1%,-0.2%
COc1ccc(NS(=O)(=O)c2ccc3oc(SC(C)C(N)=O)nc3c2)cc1 (configuration not stated),-6.0%,-1.6,i,-73.5%,31.6µM*,2.7%
O=C(CN1CCC2(CC1)OCCO2)c1c[nH]c2ccccc12,7.1%,-14.5,-121.6%*,-2.2%,0.7%,-0.1%
SMILES,gsp antagonist,RXFP1 antagonist,pAkt inh,gsp agonist,ClpP mod,RXFP1 agonist
COc1ccccc1NC(=S)NC1CCCCC1,0.5%,12.6,i,20µM*,-1.2%,2.6%
O=C(CSc1cc(Cl)ccc1Cl)Nc1ccc(N2CCOCC2)cc1,-16.9%,12.2,i,10.1%,-1.6%,1.9%
CC/C(=C/c1ccccc1)c1cc(Oc2ccccc2)cc2oc3ccccc3c12,.,.,.,.,4.1%,.
Cc1cc2ncn(C(=O)c3cc(-c4ccccc4)nc4ccccc34)c2cc1C,-21.0%,-9.7,i,17.5%[15.4 µM],14.1µM*,2.7%
Cc1[nH]nc2c1C(c1ccc(N(C)C)cc1)C1=C(CC(C)(C)CC1=O)N2 (configuration not stated),-9.6%,-23.9,i,-1.5%,.,-0.9%
O=C(NC1CCCCCCC1)c1ccccc1O,4.5%,12.8,i,-12.7%,28.2µM*,3.7%
CC1CCCC(NC(=O)CCN2C(=O)COc3ccccc32)C1C (configuration not stated),.,7.6,i,-33.9%,-1.1%,.
CCN(CC)CCNC(=O)CCn1c(=O)c2cccn2c2cccnc21,.,8.2,.,.,4.0%,7.2%
Cc1ccc(S(=O)(=O)c2c(N)n(NC(=O)c3ccccc3C)c3nc4ccccc4nc23)cc1,-5.7%,-5.9,i,-48.1%,31.6µM*,0.9%
Cc1[nH]c2ccccc2c1C(=O)COC(=O)c1nccnc1N,-9.6%,-66.3*,i,31.1%,3.8%,0.5%
CCOC(=O)c1c(N)n(-c2ccc(C)c(C)c2)c2nc3ccccc3nc12,.,.,.,.,4.2%,2.7%
c1ccc(-c2nnc(-c3ccco3)n2-c2ccccc2)cc1,9.4%,22.5,i,5.5%,22.4µM*,-1.0%
Cc1sc(N=Nc2ccc(N(C)C)cc2)[n+]([O-])c1C,.,-15.8,i,15.7%,0.0%,.
Cc1ccccc1OCc1ccc(-c2nc(C#N)c(N3CCC(C(N)=O)CC3)o2)o1,.,5.1,.,.,3.9%,1.0%
CCOCCCNC(=O)c1cnc2sc(N3CCCCCC3)nn2c1=O,.,-20.9,.,.,15.8µM*,2.8%
Cc1ccc(C)c2nc(SCC(=O)NCc3cccs3)c(C#N)cc12,-1.9%,-4.3,i,15.2%,-0.9%,?
N#Cc1ccc(-c2ccc(OCC(=O)NCCc3ccccc3)cc2)cc1,-13.3%,-8.0,i,?,31.6µM*,-0.4%
CC(C)OC(=O)c1c(NC(=O)C2c3ccccc3Oc3ccccc32)sc2c1CCCC2,.,4.1,.,.,?,22.4µM*
Cc1ccc(CN2C(=O)C(=O)c3cc(Br)cc(C)c32)cc1,.,-62.2*,.,.,-1.5%,0.6%
O=C1CC(NCc2ccc3c(c2)OCO3)C(=O)N1Cc1ccc2c(c1)OCO2 (configuration not stated),28.2µM*,1.6,i,-5.6%,-0.2%,-2.9%
